{
  "source": "ChEMBL document CHEMBL3988442",
  "about": "“University of Dundee, Small-Polar-MMV Screening Library” (2021)",
  "note": "The whole screen tested about 48,000 compounds, of which about 13,000 (27%) showed an effect of 50% or more. This is one part of the list.",
  "data": [
    {"system": "Wolbachia pipientis", "assay": "Anti-Wolbachia Cell-Based Screen", "format": "functional", "design": "scale not given: in the data most compounds retested in dose-response had high values", "conditions": "5 µM", "units": {"Percent Effect": "%"}, "values": [
      {"molecule": "CC(c1ccc(C(=O)NCCc2nc(N)cc(O)n2)o1)N1CCCCC1", "note": "(configuration not stated)", "Percent Effect": 6.141},
      {"molecule": "CNc1cc(C)nc(N2C[C@@H](C(=O)O)[C@H](C3CC3)C2)n1", "Percent Effect": 7.259},
      {"molecule": "CCc1nc(C)c([C@H]2CN(C)C[C@@H]2C(=O)Nc2cccc3cn[nH]c23)[nH]1", "Percent Effect": -9.056},
      {"molecule": "Cc1cccc(-c2noc([C@@H]3C[C@@H](O)CN3CC3CCCCC3)n2)c1", "Percent Effect": 5.786},
      {"molecule": "CCc1nc2n(n1)CC(NCC(=O)Nc1nccs1)CC2", "note": "(configuration not stated)", "Percent Effect": -6.343},
      {"molecule": "CCn1c(Cn2cncn2)nnc1C1CCN(C(=O)CCSC)CC1", "Percent Effect": 0.8054},
      {"molecule": "CCCOC(=O)N1CCCC(c2nnc(CN3CCOCC3)n2C)C1", "note": "(configuration not stated)", "Percent Effect": -3.793},
      {"molecule": "O=C(O)C(F)(F)F.c1csc(CN2Cc3nccn3CC(Cn3cncn3)C2)n1", "note": "(configuration not stated)", "Percent Effect": -6.751},
      {"molecule": "CCSCc1ccc(C(=O)N2CCCN(CC)CC2)cc1", "Percent Effect": 93.96},
      {"molecule": "CCN(CC)Cc1ccc(C(=O)NC2CCc3cc(Br)ccc32)o1", "note": "(configuration not stated)", "Percent Effect": -2.859},
      {"molecule": "COc1ccc2c(c1)CN(C)C(=O)CCN2CC(O)C(F)(F)F", "note": "(configuration not stated)", "Percent Effect": 104.6},
      {"molecule": "Cc1ncc(CN2CCCC(c3cc(C(N)=O)[nH]n3)C2)s1", "note": "(configuration not stated)", "Percent Effect": 121.8},
      {"molecule": "CC(C)n1nc(Cn2cccc2)c2c1CN(Cc1ccoc1)C2.O=C(O)C(F)(F)F", "Percent Effect": -4.933},
      {"molecule": "CCOc1nnc(CN(CC)CC(=O)NC(C)C)s1", "Percent Effect": 101.2},
      {"molecule": "CCS(=O)(=O)CCNC(=O)NCc1ccccc1-n1cccn1", "Percent Effect": -14.43},
      {"molecule": "CCS(=O)(=O)N1CCc2ccc(NC(=O)NCc3ccccc3)cc21", "Percent Effect": 168.3},
      {"molecule": "NC(=O)CN1CCCC(C(=O)N2CCC(O)(c3ccccc3)CC2)C1", "note": "(configuration not stated)", "Percent Effect": -6.911},
      {"molecule": "Cc1cccc(C(=O)NCCS(=O)(=O)Cc2ccccc2)c1", "Percent Effect": -4.406},
      {"molecule": "COCCN1CCCC(c2nc3c([nH]2)CC(C)(C)CNC3=O)C1", "note": "(configuration not stated)", "Percent Effect": -7.15},
      {"molecule": "COc1ccc(OC)c2c(C)cc(N(C)Cc3cc(C)on3)nc12", "Percent Effect": -2.431},
      {"molecule": "CC(NC(=O)NCc1cccc(CN2CCCC2)c1)c1nccs1", "note": "(configuration not stated)", "Percent Effect": -2.261},
      {"molecule": "CN(C)S(=O)(=O)c1ccc(CN2CCCC2CO)o1", "note": "(configuration not stated)", "Percent Effect": -8.26},
      {"molecule": "CO[C@H]1CNC[C@@H]1NC(=O)c1cc(C)nc2c(C)c(C)ccc12", "Percent Effect": -8.867},
      {"molecule": "CC(=O)N1CC2(CCCN2Cc2ccc(Cl)cc2)Cc2ccccc21", "note": "(configuration not stated)", "Percent Effect": 134.6},
      {"molecule": "CN(Cc1cc(=O)c(O)co1)C1CCCN(c2ccccc2)C1", "note": "(configuration not stated)", "Percent Effect": -2.476},
      {"molecule": "COc1ccc2nc(CNC(=O)c3cc(C(C)C)no3)[nH]c2c1", "Percent Effect": -7.08},
      {"molecule": "Cc1nc(C)c(C(=O)N2CCCN(Cc3cnn(C)c3)CC2)s1", "Percent Effect": 16.21},
      {"molecule": "c1ccc2c(c1)CN(c1ncnc3c1CCNC3)CCO2", "Percent Effect": -28.26},
      {"molecule": "O=S(=O)(Nc1cnc(N2CCCC2)nc1)c1ccc(F)cc1F", "Percent Effect": 5.953},
      {"molecule": "CCN1CCC(CNC(=O)Nc2cnn(CC(N)=O)c2)C1", "note": "(configuration not stated)", "Percent Effect": -9.388},
      {"molecule": "CCCN(Cc1cccnc1)C(=O)C1CCCN(C)C1", "note": "(configuration not stated)", "Percent Effect": -0.4884},
      {"molecule": "CC[C@@]1(O)CCN(C(=O)c2ccc(OC(F)F)cc2)C[C@H]1O", "Percent Effect": -4.955},
      {"molecule": "O=C(O)c1ccc(S(=O)(=O)Nc2cccc(CC(F)(F)F)c2)c(F)c1", "Percent Effect": -7.999},
      {"molecule": "Cc1noc(C(C)C)c1C(=O)NCCCN1CCNCC1.Cl", "Percent Effect": 114.5},
      {"molecule": "COc1cccc(OCCc2cncc(C(N)=O)c2)c1", "Percent Effect": -19.41},
      {"molecule": "Cc1cccc(OC2CCN(C(=O)CNC(=O)N(C)C)CC2)c1", "Percent Effect": 0.03491},
      {"molecule": "CCC(=O)NCC(c1ccc(SC)cc1)N1CCc2sccc2C1", "note": "(configuration not stated)", "Percent Effect": 101.9},
      {"molecule": "CCN(CC)[C@@H]1CN(S(=O)(=O)c2cn(C)cn2)[C@@H]2CCCO[C@H]12", "Percent Effect": -3.081},
      {"molecule": "COc1cccc(-c2noc(C3CCN(CC4CCCCC4)C3)n2)c1.Cl", "note": "(configuration not stated)", "Percent Effect": 96.8},
      {"molecule": "Cc1nn(C)cc1-c1cc(C(F)(F)F)c2c(C)nn(CC(=O)O)c2n1", "Percent Effect": 1.02},
      {"molecule": "CCOCc1ncn2c1CN(C(=O)Nc1ccccc1CC)CC2", "Percent Effect": 104.8},
      {"molecule": "Cc1cn2c(n1)CCC(NC(=O)c1cc(Br)cn1C)C2", "note": "(configuration not stated)", "Percent Effect": -1.001},
      {"molecule": "Cn1cccc1CN1CCC2(CCCN(C(=O)Cc3cccnc3)C2)C1", "note": "(configuration not stated)", "Percent Effect": 5.928},
      {"molecule": "N#Cc1ccccc1N1CCCN(C(=O)CCn2cccn2)CC1", "Percent Effect": -8.555},
      {"molecule": "CC(=O)N(C)CC(=O)Nc1cc(C(F)(F)F)c[nH]c1=O", "Percent Effect": -5.133},
      {"molecule": "Cn1cc(CNC2CCc3c(ccc(=O)n3C)C2)cn1", "note": "(configuration not stated)", "Percent Effect": 106.3},
      {"molecule": "CCn1ncc2c1C(COC)N(C(=O)CCc1ccccc1)CC2.O=C(O)C(F)(F)F", "note": "(configuration not stated)", "Percent Effect": 87.3},
      {"molecule": "CC1=N[C@@]2(CC[C@@H]3CN(Cc4ccc(C)cc4)C[C@@H]32)C(=O)N1CC1CC1.O=C(O)C(F)(F)F", "Percent Effect": 104.5},
      {"molecule": "Cn1c(NCCN2CCCCCC2)c(C#N)c(=O)n(C)c1=O", "Percent Effect": 6.229},
      {"molecule": "CC(C)c1nnc(CN2CCCC(c3cc(C(N)=O)[nH]n3)C2)o1", "note": "(configuration not stated)", "Percent Effect": 107},
      {"molecule": "COCCN1CCN(Cc2nnc(-c3occc3C)o2)CC1", "Percent Effect": 0.1537},
      {"molecule": "Cc1noc(C)c1S(=O)(=O)N1CCC(Oc2cccnn2)CC1", "Percent Effect": -5.902},
      {"molecule": "CCc1c(C(=O)N2CCN(CC(N)=O)CC2)cnn1C(C)(C)C", "Percent Effect": 15.08},
      {"molecule": "COCCN(CCOC)Cc1c(C)nc2ccccc2c1O", "Percent Effect": 87.45},
      {"molecule": "Cc1nc(-c2cccc(C(=O)N(C)C)c2)cs1", "Percent Effect": -24.42},
      {"molecule": "COc1ccccc1CNc1cnn(CC(F)F)c1", "Percent Effect": 103.3},
      {"molecule": "O=C(CCn1ccccc1=O)N1CCN(Cc2cccc(Cl)c2)CC1", "Percent Effect": -6.995},
      {"molecule": "CN(C)c1nc2c(c(N(C)C)n1)CCN(C(=O)CN1CCC(O)CC1)C2", "Percent Effect": -41.67},
      {"molecule": "CCC(C)NC(=O)c1ccc(CNC(=O)COC)cc1", "note": "(configuration not stated)", "Percent Effect": 4.124},
      {"molecule": "O=S(=O)(NCCc1ccccc1C(F)(F)F)N1CCOCC1", "Percent Effect": 96.69},
      {"molecule": "CN1C(=O)CC[C@@H]2N(C(=O)CCc3cccnc3)CCCC[C@@]21C", "Percent Effect": 73.04},
      {"molecule": "Cc1nn(C)c(N(C)C)c1CNCCCN(C)S(C)(=O)=O", "Percent Effect": -15.04},
      {"molecule": "O=C(c1cncc(Br)c1)N1CCCc2ccc(F)cc21", "Percent Effect": 6.203},
      {"molecule": "COc1cc2c(nn1)CCN(CC(O)COc1ccc(C#N)cc1)C2", "note": "(configuration not stated)", "Percent Effect": -7.756},
      {"molecule": "Cc1nc(CN(C)C2CCN(Cc3cccc4cccnc34)C2)no1", "note": "(configuration not stated)", "Percent Effect": 89.88},
      {"molecule": "O=C(O)C(F)(F)F.c1coc(CN2CCc3onc(Cn4cccc4)c3C2)c1", "Percent Effect": -0.2735},
      {"molecule": "CC(=O)N1CCc2[nH]cnc2C12CCN(C(=O)CCn1cccn1)CC2", "Percent Effect": -18.33},
      {"molecule": "COc1ccc(Oc2ccc(CNC(=O)C(C)n3cncn3)cn2)cc1", "note": "(configuration not stated)", "Percent Effect": -12.03},
      {"molecule": "Cc1occc1C(=O)N1CCC2(CCN(Cc3cccs3)C2)CC1.O=C(O)C(F)(F)F", "Percent Effect": -0.4808},
      {"molecule": "COc1ccccc1N1CCC(CNCc2ccc(C#N)cc2)C1", "note": "(configuration not stated)", "Percent Effect": 109.5},
      {"molecule": "COCC(=O)N(C)Cc1nc(N2CCCC2)ncc1-c1ccncc1.Cl", "Percent Effect": 87.58},
      {"molecule": "Cn1cc(N2CCN(c3ccc(C#N)cc3Br)CC2=O)cn1", "Percent Effect": -23.45},
      {"molecule": "CC(=O)c1cn(CC(=O)N2CCCC(O)(CO)C2)c2ccccc12", "note": "(configuration not stated)", "Percent Effect": -9.342},
      {"molecule": "COc1ccc(OC)c(CN2CCCCCC2c2cccs2)c1", "note": "(configuration not stated)", "Percent Effect": -3.603},
      {"molecule": "O=C(Cc1cccc(F)c1F)NC1COc2ccccc2C1=O", "note": "(configuration not stated)", "Percent Effect": 2.844},
      {"molecule": "Cc1nnnn1CCC(=O)N1CCC2(CCC(=O)N(CC3CC3)C2)CC1", "Percent Effect": 115.6},
      {"molecule": "CCn1nnnc1-c1cccc(NC(=O)CCOC(C)C)c1", "Percent Effect": 1.671},
      {"molecule": "CC(C)c1csc(C(=O)N(C)c2ccc(Br)cn2)n1", "Percent Effect": -10.23},
      {"molecule": "CCNC(=O)c1cc(OC)c2cc(F)cc(C)c2n1", "Percent Effect": 114.2},
      {"molecule": "CCOCC(O)CN1CCN(C(=O)c2cccc(OC)c2)CC1", "note": "(configuration not stated)", "Percent Effect": 88.95},
      {"molecule": "CC(C(=O)N1CCCC1)N1CCC(c2nccn2Cc2cscn2)CC1", "note": "(configuration not stated)", "Percent Effect": 9.079},
      {"molecule": "CCOCCCC(=O)NCC(c1ccccc1)N1CCc2sccc2C1", "note": "(configuration not stated)", "Percent Effect": 0.7933},
      {"molecule": "O=C(CC1CCCC1)N1CCC(c2nnc(-c3ccccn3)o2)CC1", "Percent Effect": 116.1},
      {"molecule": "Cn1cccc(NC(=O)COc2ccc(Cl)cc2)c1=O", "Percent Effect": -8.548},
      {"molecule": "CC(C)c1cc(C(=O)NCC(O)C2CCOCC2)nn1C(C)(C)C", "note": "(configuration not stated)", "Percent Effect": -4.207},
      {"molecule": "COCCN(Cc1nc2c(cnn2C)c(=O)[nH]1)Cc1ccco1", "Percent Effect": 0.2947},
      {"molecule": "O[C@@]1(CN2CCN(Cc3ccncc3)CC2)CCCN2CCCC[C@@H]21", "Percent Effect": 17.3},
      {"molecule": "Cc1ccc(CN2CC(C(=O)NC(C)C)C3(CCOCC3)C2)s1.O=C(O)C(F)(F)F", "note": "(configuration not stated)", "Percent Effect": 1.411},
      {"molecule": "CCn1c(C)nnc1CN(C)C1CCN(Cc2sc(C)nc2C)C1", "note": "(configuration not stated)", "Percent Effect": 1.106},
      {"molecule": "Cc1ccc2cc(CN(C)Cc3nccs3)c(=O)[nH]c2c1", "Percent Effect": -5.099},
      {"molecule": "CN1CCN(C2COC3(CCN(CC4CC4)CC3)C2)CC1.O=C(O)C(F)(F)F.O=C(O)C(F)(F)F.O=C(O)C(F)(F)F", "note": "(configuration not stated)", "Percent Effect": -10.32},
      {"molecule": "O=C(NCCCn1ccnc1)C1COCC(=O)N1Cc1ccccc1", "note": "(configuration not stated)", "Percent Effect": -1.911}
    ]}
  ]
}
